Rows were chosen to be rich in hits. Some 11% of all compounds tested hit in one or more screens of this group.
PNC inhibitor – perinucleolar compartment assembly inhibition; PC3M PTB-GFP, PNC prevalence imaging, 16 h; active compounds read low; 140,000 compounds, 3.1% hits; activity change (PNC), negative = inhibition, % at 10 µM;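 active means readout at or below -70, meaning at least 70% loss of cells showing the perinucleolar compartment, a nuclear body marking cancer cells; inconclusive means readout between -30 and a set limit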;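 further: plate controls were DMSO wells for no effect and camptothecin positive control wells for full effect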
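Compounds are pinned in duplicate onto adhered PC3M cells stably expressing GFP-tagged PTB and incubated 16 h at 37 C. Cells are then fixed, nuclei stained with Hoechst, and PNC-positive cells counted.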
HttQ103 aggreg – inhibitors of mutant huntingtin aggregate formation in PC12 cells; PC12 HttQ103-GFP aggregates, Acumen cytometry, 40 h; 220,000 compounds, 1.1% hits; Potency, µM (series often up to 46.1 µM), inactives show at the top dose activity change, negative = inhibition, most hits filed as inhibitors; AID 1688; active means well fitted curve in the direction sought with a large enough effect; inconclusive means small, poorly fitted or top-dose-only effect, or another doubt; inactive means no such curve, though single readings can be large; an effect the other way counts as inactive or inconclusive; further: potency means the concentration at half of the fitted maximal effect; on the % scale 0 is the no-effect control and ±100 the full control effect; nearly all actives have a fitted effect of over 60% in size
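Compounds (qHTS titration) were added to PC12 cells expressing an ecdysone-driven HTT exon 1 Q103–GFP fusion after induction with 100 nM tebufenozide. Aggregate formation was measured as GFP objects in cell lysates.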
GoLoco inh red – inhibitors of human Gai1-RGS12 GoLoco interaction (red fluorophore). Gai1:RGS12 GoLoco peptide FP, rhodamine, 10 min. AID 880. 230,000 compounds, 0.44% hits. Potency, µM (highest dose often 61.6 µM), without a hit: at the highest dose activity, negative = inhibition, most hits filed as inhibitors; active means well fitted inhibition curve with a large enough effect, not every such curve was filed as active; inactive means no such curve, though single readings can be large or run the other way; further: potency means the concentration at half of the fitted maximal effect; on the % scale 0 is the no-effect control and ±100 the full control effect; nearly all actives have a fitted effect of over 30% in size
ALDH1A1 block – blocks purified human ALDH1A1 activity; P00352; Purified ALDH1A1, NADH fluorescence, propionaldehyde substrate; Potency, µM (doses to about 75.3 µM), for the others: at the highest dose activity, negative = inhibition, hits mostly inhibitors; 220,000 compounds, 7.3% hits; AID 1030;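 further: potency means the concentration at half of the fitted maximal effect; plate controls were no enzyme wells and a reference inhibitor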
Target sequence (P00352 whole entry, looked up): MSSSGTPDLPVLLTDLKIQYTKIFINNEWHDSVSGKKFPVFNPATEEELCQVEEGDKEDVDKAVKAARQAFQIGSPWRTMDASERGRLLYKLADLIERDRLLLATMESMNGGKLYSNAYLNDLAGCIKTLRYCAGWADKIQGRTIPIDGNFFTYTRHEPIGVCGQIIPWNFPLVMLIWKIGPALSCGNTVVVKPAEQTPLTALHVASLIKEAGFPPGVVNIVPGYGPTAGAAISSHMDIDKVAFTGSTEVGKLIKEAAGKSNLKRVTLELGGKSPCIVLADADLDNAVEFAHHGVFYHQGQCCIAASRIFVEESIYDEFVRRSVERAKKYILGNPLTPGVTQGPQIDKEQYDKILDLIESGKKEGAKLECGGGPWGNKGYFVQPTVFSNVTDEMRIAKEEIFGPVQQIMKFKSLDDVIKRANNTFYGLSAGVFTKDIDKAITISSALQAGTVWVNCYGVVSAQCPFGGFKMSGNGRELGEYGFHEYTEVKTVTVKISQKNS
HTT cytoprotect – Huntington cell model cytoprotection by ATP luminescence | PC12 HTT-Q103 induced, cytoprotection, ATP luminescence, 40 h | Potency, µM (highest dose often 56.4 µM), inactives show cytoprotection (ATP increase), hits mostly activators | 230,000 compounds, 0.14% hits; active means well fitted curve in the direction sought with a large enough effect; inconclusive means small, poorly fitted or top-dose-only effect, or another doubt; inactive means no such curve, though single readings can be large; an effect the other way counts as inactive or inconclusive; further: potency means the concentration at half of the fitted maximal effect; % of control where 0% means no effect; nearly all actives have a fitted effect of over 45% in size
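Rat PC12, Q103 Htt exon1-GFP fusion, ecdysone promoter; tebufenozide inducer 100 nM final; compound titration; qHTS, 1500 cells/well; ATPlite luminescent read.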
HPGD block – inhibitors of human 15-hydroxyprostaglandin dehydrogenase (HPGD) | purified HPGD, NADH fluorescence kinetic, PGE2 substrate | Potency, µM, for inactives: at the highest dose activity change, negative = inhibition, usual class: inhibitors | 150,000 compounds, 4.3% hits | AID 894; further: potency means the concentration at half of the fitted maximal effect; on the % scale 0 is the no-effect control and ±100 the full control effect
Target sequence (P15428 whole entry, looked up): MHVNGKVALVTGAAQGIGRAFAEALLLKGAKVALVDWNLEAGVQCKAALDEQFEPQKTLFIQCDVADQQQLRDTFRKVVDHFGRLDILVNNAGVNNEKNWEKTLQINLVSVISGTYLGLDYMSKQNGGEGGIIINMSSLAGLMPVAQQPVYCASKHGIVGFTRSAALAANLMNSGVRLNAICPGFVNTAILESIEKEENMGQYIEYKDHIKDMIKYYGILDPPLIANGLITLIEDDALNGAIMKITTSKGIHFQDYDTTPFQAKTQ
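20 nM HPGD preincubated 15 min at room temperature with compound in 50 mM Tris-HCl pH 8, 0.01% Tween 20. Started with 1 mM NAD+ and 30 uM prostaglandin E2; NADH fluorescence (360/450 nm) read 5 times over 30-s intervals, last minus first.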
* hit, by the source's call; ? = inconclusive; / = not tested or not shown; [ ] = dose if it differs, or a comment. Unless noted, the call rests on the fitted dose curve; in most records, active means well fitted inhibition curve with a large enough effect (not every such curve was filed as active); inconclusive means small, poorly fitted or top-dose-only effect, or another doubt; inactive means no such curve, though single readings can be large or run the other way.

SMILES | PNC inhibitor | HttQ103 aggreg | GoLoco inh red | ALDH1A1 block | HTT cytoprotect | HPGD block
COc1ccc(N2CCCn3c2nc2c3c(=O)n(CCCc3ccccc3)c(=O)n2C)cc1 | 12.6 | -10.0% | 5.1% | -14.3% | -23.1%[0.074 µM] | -12.0%
CC(=O)c1cccc(NC(=O)Nc2cccs2)c1 | 42.1 | 12.6µM* | 18.6% | -5.0% | -11.7% | -10.7%
O=C(/C=C/c1ccccc1)NCCO | / | -7.5% | / | / | ? | /
Cc1cn(C2CC(N=[N+]=[N-])C(CO)O2)c(=O)[nH]c1=O (stereo not given) | / | / | -0.6% | 0.5% | / | -4.5%
CCN(CC)c1ccc(NC(=S)NC(=O)c2ccco2)cc1 | / | 9.6%[9.22 µM] | 9.2% | 25.1µM* | 9.0%[10 µM] | /
COc1ccc(Cl)cc1C(=O)CSc1nnnn1C1CCCC1 | -26.2 | -3.3% | / | 2µM* | 2.3% | /
O=C(NCc1ccco1)c1ccc(COc2cc(Cl)ccc2Cl)cc1 | -2.2 | -4.8% | 4.9% | 3.7% | ? | 17.8µM*
O=C(CCNc1ccc(Cl)c(C(F)(F)F)c1)c1ccco1 | -11.5 | 8.4% | 2.9% | 8.91µM* | -0.7% | -6.2%
CCn1c(N2CCN(C(=S)Nc3ccc(OC)cc3)CC2)nc2ccccc21 | / | -5.4%[9.22 µM] | 2.2% | -2.9% | -1.3%[10 µM] | /
CCOC(=O)c1c(/N=C/C2C(=O)CCCC2=O)sc2c1CCCC2 | / | -1.0% | 30.9% | 15.8µM* | -19.3% | /
Cc1ccc(-c2c[nH]c(=S)n2-c2ccccc2)cc1 | / | 0.8% | 13.2% | 1µM* | 3.8%[10 µM] | /
CCOC(=O)c1[nH]c2ccccc2c1NC(C)=O | / | -1.7%[9.22 µM] | 5.5% | / | 0.0%[10 µM] | /
NC(=O)c1ccc[n+](CC(=O)c2ccc(Br)cc2)c1 | / | -0.2% | -1.4% | 9.0% | -7.6% | /
CCn1c(SCC(=O)NCc2ccco2)nnc1-c1cccs1 | -25.7 | ? | -3.4% | 8.91µM* | 2.0% | 25.1µM*
CCCC(=O)Nc1sc(C(=O)Nc2cccc(N)c2)c(C)c1C(=O)OC | / | -2.8%[9.22 µM] | 13.5% | 0.1% | -23.9%[10 µM] | /
CC(C)(C)NC(=O)Cn1c(SCC(N)=O)nc2ccccc21 | 56.7 | 6.3% | 0.7% | 12.9% | -8.0% | -5.1%
COCC(=O)N1CCC2(CC1)CN(Cc1ccccc1OC)C2 | / | / | 7.3% | -1.4% | -9.3% | -11.4%
CCC1=NN2C(=N)/C(=C\c3cccn3-c3ccc(OC)cc3)C(=O)N=C2S1 | / | 9.6% | 10.5% | ? | -38.1% | /
O=C(CSc1n[nH]c(=O)[nH]c1=O)N1CCCCCC1 | / | -10.9%[9.22 µM] | 5.5% | / | 10.2%[10 µM] | /
CCOC(=O)C1CCN(C(=O)CSc2ccc(Cl)cc2)CC1 | -100.0* | -1.5% | 3.5% | -1.3% | 29.4%[10 µM] | -6.7%
COc1cc(/C=N/NC(=O)c2ccc(O)cc2)ccc1Oc1ccc([N+](=O)[O-])cn1 | ? | -4.9% | -9.6% | 17.8% | 3.2%[10 µM] | 22.4µM*
COC(=O)C1=C(C)N(Cc2ccccc2)C2=C(C(C)=O)C[C@@](O)(C(=O)OC)C(=O)N2C1c1ccccc1 (stereo not given in full) | / | / | / | -5.5%[13.5 µM] | 2.4%[10 µM] | /
CC(C)CCNC(=S)Nc1ccccn1 | ? | 0.2% | -4.1% | 6.31µM* | ? | -6.8%
CCOC(=O)N1CCC(NC(=O)CC(NS(=O)(=O)c2ccc(C)cc2)c2ccco2)CC1 (stereo not given) | -0.2 | 9.6% | -9.6% | -13.0% | -19.5%[10 µM] | -3.0%
N#CCCN(C(=O)c1ccco1)c1ccccc1 | 29.9 | 15.5% | / | -10.7% | -0.2% | /
SMILES | PNC inhibitor | HttQ103 aggreg | GoLoco inh red | ALDH1A1 block | HTT cytoprotect | HPGD block
CC1CC(C)(C)NC(C)c2ccccc21 (stereo not given) | -7.3 | -9.6% | / | -6.6% | -11.4% | /
Cc1ccc(C(=O)Nc2cccc(C(=O)NCc3ccccc3)c2)o1 | -9.8 | 18.5% | -2.3% | -2.0% | -15.9% | -19.1%
Cc1cccc(N2CCN(C(=O)c3ccc(CS(=O)(=O)c4ccccc4C)o3)CC2C)c1 (stereo not given) | ? | 22.4µM* | 2.7% | -4.0% | -143.3%[0.074 µM] | -1.5%
COC(=O)c1ccc(COC(=O)C(CCS(C)(=O)=O)N2C(=O)c3ccccc3C2=O)cc1 (stereo not given) | -104.2* | ? | -2.0% | -14.0% | -4.1%[10 µM] | -17.5%
Cn1c(-c2cc(Br)ccc2O)n[nH]c1=S | ? | 21.1% | 11.3% | 2.6% | -6.1% | 14.1µM*
O=c1c(Cl)c(N2CCNCC2)cnn1C12CC3CC(CC(C3)C1)C2 | / | 30.4% | -11.9% | 4.0% | -49.1% | /
C#CCOC(=O)[C@H](N)CC(N)=O | / | / | 1.7%[14.2 µM] | 0.4%[13.5 µM] | -6.1%[10 µM] | -5.6%
COc1ccc(Sc2nc(-c3ccccn3)ncc2OC)cc1 | / | ? | 12.2% | ? | 11.5%[10 µM] | /
O=[N+]([O-])c1ccc(N2CCN(C(=S)c3cccc([N+](=O)[O-])c3)CC2)cc1 | / | -4.0%[9.22 µM] | 12.6µM* | / | 23.3%[10 µM] | /
Cc1ccc(NC(=O)CCc2c(C)nc3ncnn3c2C)cc1 | 59.2 | 15.1% | 3.1% | -0.1% | 6.4% | -9.0%
CSc1nc(N)nc(SCC(=O)C23CC4CC(CC(C4)C2)C3)c1C#N | -4.4 | ? | 0.6% | 25.1µM* | -6.1%[10 µM] | -18.3%
Cc1ccccc1C(=O)Nc1cccc(NC(=S)NC(=O)c2cccs2)c1 | 22.7 | 0.4% | 3.2% | ? | -32.6% | -8.2%
CCN(CC)S(=O)(=O)c1ccc2c(c1)nc(SCC(N)=O)n2-c1ccc(OC)cc1 | -10.4 | 14.0%[9.22 µM] | 79.9% | ? | -2.4% | 22.4µM*
O=C(O)CSc1cc(C(=O)c2ccccc2O)cn2c(=O)c3c(-c4ccccc4)csc3nc12 | / | 9.5% | 18.9% | 3.55µM* | -73.7% | /
Cc1ccc(NC(=O)COC(=O)Cc2csc(-c3ccc(Cl)cc3)n2)cc1C | 3.2 | 4.9% | 12.4% | 6.7% | -1.0%[10 µM] | -2.3%
c1ccc(-c2nc(-c3ccccc3)c(Nc3ccc4ccccc4c3)o2)cc1 | / | / | -1.5% | 8.3% | ? | -4.7%
COc1ccccc1CCC(=O)Nc1ccc(C)cc1Cl | / | -10.9% | 4.9% | -11.8% | -23.4% | /

From PubChem
